This passage reports Potency results from PubChem BioAssay (Tox21).

Test [1] in a line: qHTS assay to identify aromatase inhibitors - cell viability counter screen (AID 743084).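 Further: cells stimulated with testosterone during compound exposure; nearly all actives have a fitted effect of over 55% in size.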 Further: potency means the concentration at half of the fitted maximal effect. In general terms: Quantitative high-throughput screening tests each substance at several concentrations.
Test [2] addresses Aryl hydrocarbon receptor (Homo sapiens) (UniProt P35869). The experiment in a line: qHTS assay to identify small molecule that activate the aryl hydrocarbon receptor (AhR) signaling pathway (AID 743085). Further: nearly all actives have a fitted effect of over 15% in size. Further: potency means the concentration at half of the fitted maximal effect.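 On activation: HG2L7.5c1 human HepG2 liver cells with stably integrated DRE-driven firefly reporter; series mostly up to about 70 µM.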 The method, boiled down:
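Luminescence read-out: ONE-Glo reagent, 30 min at room temperature, in HG2L7.5c1 HepG2 reporter cells treated 24 h at 37C. Viability was measured beforehand by CellTiter-Fluor fluorescence after 30 min at 37C.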

Test [3] in a line: qHTS assay to identify small molecule that activate the aryl hydrocarbon receptor (AhR) signaling pathway - cell viability counter screen (AID 743086).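 Further: HepG2 liver cells carrying the AhR DRE luciferase reporter; series mostly up to about 70 µM; nearly all actives have a fitted effect of over 45% in size.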 The method, boiled down:
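Cytotoxicity counter screen: CellTiter-Fluor signal (30 min, 37 C) in 4000 HepG2 cells/well carrying the DRE-luciferase reporter, following 24 h compound exposure at 37 C.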

Test [4] has as its target Peroxisome proliferator-activated receptor gamma (Homo sapiens) (UniProt P37231). Kind of test: qHTS assay to identify small molecule agonists of the peroxisome proliferator-activated receptor gamma (PPARg) signaling pathway (AID 743094; active means well fitted activation curve with a large enough effect in the signal ratio in the repeat runs, not every such curve was filed as active; the % refers to the signal ratio; further: potency means the concentration at half of the fitted maximal effect). The method, boiled down: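 GeneBLAzer PPARg UAS-bla HEK293H cells carrying a stably integrated beta-lactamase reporter were pre-incubated 5 h at 37C, then exposed to compounds in DMSO for 17 h at 37C; LiveBLAzer B/G FRET substrate was added for 1 h at room temperature and fluorescence read.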

The nature of test [5]: qHTS assay for small molecule agonists of the antioxidant response element (ARE) signaling pathway (AID 743202; active means well fitted activation curve with a large enough effect in the signal ratio in the repeat runs, not every such curve was filed as active; the % refers to the signal ratio; further: potency means the concentration at half of the fitted maximal effect). The method, boiled down: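 Quantitative high-throughput format in HepG2 cells bearing an integrated ARE-beta-lactamase reporter. Compound exposure lasted 16 h at 37 C, and fluorescence was read 2 h after adding LiveBLAzer B/G substrate at room temperature.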
Test [6] in a line: qHTS assay for small molecule agonists of the antioxidant response element (ARE) signaling pathway - cell viability counter screen (AID 743203; calls by dose curve; further: nearly all actives have a fitted effect of over 55% in size; further: potency means the concentration at half of the fitted maximal effect). The method, boiled down:
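CellSensor ARE-bla HepG2 cells, 2,000 per well, rested 5 hrs at 37C/5% CO2, then exposed to compound in DMSO for 16 hrs; viability read as CellTiter-Glo luminescence after 30 min at room temperature, in the reporter wells.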

Test [7] in a line: qHTS assay for small molecule activators of the heat shock response signaling pathway - cell viability counter screen (AID 743209). Further: nearly all actives have a fitted effect of over 50% in size. Further: potency means the concentration at half of the fitted maximal effect. The method, boiled down:
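CellSensor HSE-bla HeLa cells, plated overnight at 37 C/5% CO2, were exposed to compounds in DMSO for 5 h at 37 C. Viability was then read in the same wells by CellTiter-Glo luminescence after 30 min at room temperature.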

Test [8] is described as follows: qHTS assay for small molecule activators of the heat shock response signaling pathway (AID 743210; active means well fitted activation curve with a large enough effect in the signal ratio in the repeat runs, with a control signal flat, not every such curve was filed as active; the % refers to the signal ratio;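 further: HeLa cells with beta-lactamase reporter driven by heat shock elements; series mostly up to about 63 µM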). The method, boiled down:
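HeLa HSE-bla cells, overnight plating; cpd in DMSO 5 h, 37 C; LiveBLAzer B/G FRET substrate 2.5 h RT; fluorescence intensity read.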

A short description of test [9]: qHTS assay to identify small molecule antagonists of the peroxisome proliferator-activated receptor gamma (PPARg) signaling pathway - cell viability counter screen (AID 743194). Further: nearly all actives have a fitted effect of over 55% in size. Further: potency means the concentration at half of the fitted maximal effect. As to conditions: Potency: co-treated with 50 nM rosiglitazone unless noted. The method, boiled down:
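Viability was measured as CellTiter-Glo luminescence in GeneBLAzer PPARg UAS-bla HEK293H cells. These cells had been exposed 17 h at 37 C to compounds together with rosiglitazone at 50 nM final, with the beta-lactamase readout taken in the same wells.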

Test [10] concerns the target Peroxisome proliferator-activated receptor gamma (Homo sapiens) (UniProt P37231). The experiment in a line: qHTS assay to identify small molecule antagonists of the peroxisome proliferator-activated receptor gamma (PPARg) signaling pathway (AID 743191; calls by dose curve; further: series mostly up to about 63 µM; nearly all actives have a fitted effect of over 30% in size). The method, boiled down: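 Beta-lactamase reporter under UAS control in HEK293H PPARg-bla cells; compound treatment 17 h at 37C. Read-out: fluorescence intensity after 1 h room-temperature incubation with LiveBLAzer B/G FRET substrate.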

Inconclusive results are not listed. Activity calls are given as the source filed them. Unless noted, the call rests on the fitted dose curve; in most records, active means well fitted curve in the direction sought with a large enough effect in the repeat runs; inconclusive means weak or mixed curves; inactive means no such curve, though single readings can be large; an effect the other way counts as inactive or inconclusive.

Peroxisome proliferator-activated receptor gamma (Homo sapiens), sequence (P37231 whole entry, looked up): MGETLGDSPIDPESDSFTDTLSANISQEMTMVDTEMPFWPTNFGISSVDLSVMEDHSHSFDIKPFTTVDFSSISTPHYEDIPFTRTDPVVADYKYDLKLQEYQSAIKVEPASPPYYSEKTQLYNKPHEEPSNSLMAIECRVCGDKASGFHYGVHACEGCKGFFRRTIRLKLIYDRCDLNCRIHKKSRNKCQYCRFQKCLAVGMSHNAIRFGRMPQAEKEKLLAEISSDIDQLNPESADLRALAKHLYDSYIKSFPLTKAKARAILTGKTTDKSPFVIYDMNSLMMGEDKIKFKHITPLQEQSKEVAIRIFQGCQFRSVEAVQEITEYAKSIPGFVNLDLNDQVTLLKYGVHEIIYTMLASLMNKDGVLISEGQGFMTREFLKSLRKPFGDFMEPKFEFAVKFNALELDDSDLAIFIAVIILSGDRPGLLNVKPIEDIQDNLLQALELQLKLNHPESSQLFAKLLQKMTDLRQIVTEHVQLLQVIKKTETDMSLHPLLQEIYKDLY
Aryl hydrocarbon receptor (Homo sapiens), sequence (P35869 whole entry, looked up): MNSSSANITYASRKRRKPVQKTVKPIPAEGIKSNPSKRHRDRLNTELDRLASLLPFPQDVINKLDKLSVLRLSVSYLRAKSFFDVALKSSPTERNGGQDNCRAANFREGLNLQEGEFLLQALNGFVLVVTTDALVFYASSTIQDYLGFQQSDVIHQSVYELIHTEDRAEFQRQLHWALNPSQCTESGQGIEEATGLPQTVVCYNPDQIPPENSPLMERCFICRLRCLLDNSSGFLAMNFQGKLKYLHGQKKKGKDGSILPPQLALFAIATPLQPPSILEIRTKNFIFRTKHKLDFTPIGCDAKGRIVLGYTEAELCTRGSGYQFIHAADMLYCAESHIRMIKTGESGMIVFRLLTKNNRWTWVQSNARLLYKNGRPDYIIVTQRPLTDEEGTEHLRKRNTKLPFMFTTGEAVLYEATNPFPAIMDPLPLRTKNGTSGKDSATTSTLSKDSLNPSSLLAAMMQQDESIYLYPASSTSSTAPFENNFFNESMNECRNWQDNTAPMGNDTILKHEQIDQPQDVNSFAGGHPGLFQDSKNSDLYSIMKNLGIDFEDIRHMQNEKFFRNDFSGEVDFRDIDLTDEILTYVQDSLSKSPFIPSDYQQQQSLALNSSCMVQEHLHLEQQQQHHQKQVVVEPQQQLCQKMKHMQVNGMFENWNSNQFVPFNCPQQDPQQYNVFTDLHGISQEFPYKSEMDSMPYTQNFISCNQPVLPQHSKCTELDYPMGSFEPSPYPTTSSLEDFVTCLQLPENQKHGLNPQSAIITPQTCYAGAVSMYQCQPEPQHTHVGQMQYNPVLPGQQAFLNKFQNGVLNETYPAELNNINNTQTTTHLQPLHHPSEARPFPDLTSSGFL

With `CCOC(=O)OC1=C(c2cc(C)ccc2C)C(=O)NC12CCC(OC)CC2` (stereo not given), the Potency entry in [1], in test [2], in test [3], in test [4], in test [5] and in test [6] was “inactive” each time. Further, the Potency result in test [7] and in [8] was “inactive” throughout.

For the compound `CC1(C)CC/C(=C/c2ccc(Cl)cc2)C1(O)Cn1cncn1` (stereo not given), the Potency result in [1] and in [3] was “inactive” throughout. The Potency in [2] was 8.6 µM (active).

Regarding `Clc1ccc(C(c2ccccc2Cl)C(Cl)(Cl)Cl)cc1` (stereo not given), the Potency entry in [1], in test [2], in test [3], in test [4] and in test [7] was “inactive” in each case. Moreover, the Potency in test [6] is 61.5 µM (active).

With `FC(F)(F)c1cccc(C2=CCN(CCc3ccc4ccccc4c3)CC2)c1`, the Potency entry in test [1], in [2], in test [3], in test [4], in test [9] and in test [6] was “inactive” throughout. Besides, the Potency entry in [7] and in [8] was “inactive” each time.

For `BrC(Br)Br`, the Potency result in [1], in test [2], in [3], in [4], in test [5] and in [6] was “inactive” each time. The Potency entry in test [7] and in [8] was “inactive” throughout.

In the case of `COc1ccc(OC)c(CC(C)N)c1` (stereo not given), the Potency entry in [1], in [2], in [3], in [4], in [10] and in [5] was “inactive” in each case. For the same compound, the Potency result in test [6], in test [7] and in test [8] was “inactive” each time.

For `CC(C)CC(C)N` (stereo not given), the Potency result in test [1], in [2], in test [3], in test [4], in [5] and in test [6] was “inactive” in each case. The Potency result in test [7] and in test [8] was “inactive” each time.

As to `C[C@]12CC[C@H]3[C@@H](CCC4=CC(=O)CC[C@@]43C)[C@@H]1CC[C@@H]2O`, the Potency entry in test [1], in [2], in [3], in [4], in [9] and in test [6] was “inactive” throughout. In addition, the Potency result in test [7] and in test [8] was “inactive” throughout.

As for `O=C1NCN(c2ccccc2)C12CCN(CC1COc3ccccc3O1)CC2` (stereo not given), the Potency result in [1], in test [2], in [3], in test [4], in [5] and in test [6] was “inactive” each time. The Potency result in [7] and in test [8] was “inactive” in each case.

As for `ClC(Cl)=C(Cl)Cl`, the Potency result in test [1], in test [2], in test [3], in [4], in test [9] and in test [5] was “inactive” throughout. Besides, the Potency entry in test [6], in test [7] and in test [8] was “inactive” throughout.

For `C[C@H]1CC[C@@H]2[C@@H](C)[C@H]3[C@H](C[C@H]4[C@@H]5CC=C6CC(O[C@@H]7O[C@H](CO)[C@H](O)[C@H](O[C@@H]8O[C@H](CO)[C@@H](O)[C@H](O)[C@H]8O)[C@H]7O[C@H]7O[C@@H](C)[C@H](O)[C@@H](O)[C@H]7O)CC[C@]6(C)[C@H]5CC[C@]34C)N2C1` (stereo not given in full), the Potency is 19.9 µM (active) in [1], 8.99 µM (active) in test [9], 7.94 µM (active) in test [6] and 16 µM (active) in test [7]. Besides, the Potency result in [2], in [3] and in [4] was “inactive” in each case.

Consider `CC(C)OC(=O)C(O)(c1ccc(Cl)cc1)c1ccc(Cl)cc1`, for which the Potency entry in test [1], in [2], in [3], in [4], in test [5] and in test [6] was “inactive” in each case. Also, the Potency entry in test [7] and in [8] was “inactive” in each case.

`C=CC(=O)OCCCCOC(=O)C=C`: the Potency in test [1] is 48.6 µM (active); in test [4], 9.77 µM (active); in test [5] it was 27.3 µM (active); in test [7] it was 5.49 µM (active). Moreover, the Potency entry in [2] and in test [3] was “inactive” throughout.

Take `NNC(=O)c1ccccc1`: the Potency result in [1], in [3], in test [4], in test [10], in [9] and in [5] was “inactive” in each case. Also, the Potency entry in test [6] and in [8] was “inactive” throughout. In [2], the Potency is 15.8 µM (active).

Regarding `Clc1ccc(C(Cl)(Cl)Cl)c(Cl)c1`, the Potency entry in test [1], in test [2], in test [3], in [4], in test [10] and in [6] was “inactive” in each case. Besides, the Potency entry in [7] and in [8] was “inactive” in each case.

As to `CC(=O)O[C@H]1CC[C@@]2(C)C(=CC[C@@H]3[C@@H]2CC[C@]2(C)C(=O)CC[C@@H]32)C1`, the Potency result in test [1], in test [2], in [3], in [4], in test [9] and in test [6] was “inactive” in each case. Further, in test [5], the Potency is 48.6 µM (active).

For the compound `CN(C)CCc1c[nH]c2cccc(O)c12`, the Potency result in test [1], in test [2], in [3], in test [4], in test [10] and in test [9] was “inactive” in each case. For the same compound, the Potency entry in test [6] and in [7] was “inactive” each time.

In the case of `CCC(C)(C)C(=O)OC1=C(c2ccc(Cl)cc2Cl)C(=O)OC12CCCCC2`, the Potency result in test [1], in test [2] and in test [3] was “inactive” in each case. The Potency in test [4] is 1.74 µM (active); in [6], 30.6 µM (active); in [7] it was 54.9 µM (active).

Regarding `Cc1cc(C(F)(C(F)(F)F)C(F)(F)F)ccc1NC(=O)c1cccc(I)c1C(=O)NC(C)(C)CS(C)(=O)=O`, the Potency entry in [1], in test [2], in test [3], in test [4], in [10] and in test [9] was “inactive” each time. Further, the Potency entry in test [6] and in [7] was “inactive” throughout.

Turning to `CC(C)OC(=S)S`, the Potency result in test [1], in test [2], in test [3], in test [4], in test [10] and in test [9] was “inactive” in each case. The Potency result in test [6] and in test [7] was “inactive” throughout.
